Assay results reported in the supplement of paper PMC12350171.
Structures can show the parent of a compound that is named as a salt. A number with no mark means an inactive call.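 How the source made its calls: active = normalised median growth AUC below 0.1 of DMSO control; inactive = AUC 0.1 or higher.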

What follows are compounds tested on S. enterica typhimurium tolC KO (assay: growth AUC normalised to DMSO control (median) (fraction of control); higher = less growth inhibition, active = hit call of the paper). Settings: 20 µM.
In short: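 Strains were passaged twice overnight without oxygen, then grown in mGAM in 96-well plates with each approved-drug library compound at 20 μM and 1% DMSO, starting at OD578 0.01. OD578 was read hourly for 24 h inside an anaerobic incubator. Curves were truncated at entry into stationary phase, and the trapezoidal-rule area under the curve was normalised to same-plate vehicle wells. The value is the median across three biological replicates.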
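Further: active when median AUC fell below 0.1.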

Structure (SMILES)	growth AUC normalised to DMSO control
CCN[C@H]1CN(CCCOC)S(=O)(=O)c2sc(S(N)(=O)=O)cc21 [Brinzolamide]	1
CN1CCCN=C1/C=C/c1cccs1 [Pyrantel tartrate]	1
CN1CCc2cccc3c2[C@H]1Cc1ccc(O)c(O)c1-3 [R(-) Apomorphine hydrochloride hemihydrate]	0.983
CCCCCCCN(CC)CCCC(O)c1ccc(NS(C)(=O)=O)cc1 (stereo not given) [Ibutilide fumarate]	1.01
Clc1ccc2c(c1)C(N1CCNCC1)=Nc1ccccc1O2 [Amoxapine]	0.972
Cc1c(OCC(F)(F)F)ccnc1C[S+]([O-])c1nc2ccccc2[nH]1 (stereo not given) [Lansoprazole]	0.852
Nc1ccc(/N=N/c2ccccc2)c(N)n1 [Phenazopyridine hydrochloride]	0.988
C[C@]12CC[C@@H]3c4ccc(O)cc4C[C@@H](CCCCCCCCC[S+]([O-])CCCC(F)(F)C(F)(F)F)[C@H]3[C@@H]1CC[C@@H]2O (stereo not given in full) [Fulvestrant]	0.998
OCCOCCN1CCN(C(c2ccccc2)c2ccc(Cl)cc2)CC1 (stereo not given) [Hydroxyzine dihydrochloride]	0.978
CNCCCC12CCC(c3ccccc31)c1ccccc12 [Maprotiline hydrochloride]	0.982
CC[C@H](C)C(=O)O[C@H]1C[C@H](O)C=C2C=C[C@H](C)[C@H](CC[C@@H](O)C[C@@H](O)CC(=O)O)[C@H]21 [Pravastatin]	1.01
S=c1[nH]cnc2nc[nH]c12 [Mercaptopurine]	0.998
CC/C(=C(\c1ccccc1)c1ccc(OCCN(C)C)cc1)c1ccccc1 [Tamoxifen citrate]	1.01
CC(=O)OCC(=O)[C@@]1(O)CC[C@H]2[C@@H]3CCC4=CC(=O)CC[C@]4(C)[C@@]3(F)[C@@H](O)C[C@@]21C [Fludrocortisone acetate]	0.981
CC[C@@H](CO)NCCN[C@@H](CC)CO [Ethambutol dihydrochloride]	0.989
O=C(Nc1cccc2c(=O)cc(-c3nnn[nH]3)oc12)c1ccc(OCCCCc2ccccc2)cc1 [Pranlukast]	0.987
CC(=C(CCO)SSCC1CCCO1)N(C=O)Cc1cnc(C)nc1N (stereo in doubt) [Fursultiamine hydrochloride]	0.999
Cc1ncc([N+](=O)[O-])n1CC(O)CCl (stereo not given) [Ornidazole]	0.99
CCC(=O)O[C@]1(C(=O)SCF)[C@H](C)C[C@H]2[C@@H]3C[C@H](F)C4=CC(=O)C=C[C@]4(C)[C@@]3(F)[C@@H](O)C[C@@]21C [Fluticasone propionate]	0.998
Cc1cccc(C)c1OCC(C)N (stereo not given) [Mexiletine hydrochloride]	0.999

Structure (SMILES)	growth AUC normalised to DMSO control
CCC(=O)OCC(=O)[C@@]1(OC(=O)CC)[C@H](C)C[C@H]2[C@H]3[C@H]([C@@H](O)C[C@@]21C)[C@@]1(C)C=CC(=O)C=C1C[C@H]3Cl [Alclometasone dipropionate]	1
NC(=O)c1cccnc1 [Nicotinamide]	1.01
c1ccc(CC2=NCCN2)cc1 [Tolazoline hydrochloride]	1.01
COc1cccc2c1C(=O)c1c(O)c3c(c(O)c1C2=O)C[C@@](O)(C(=O)CO)C[C@@H]3O[C@H]1C[C@H](N)[C@H](O)[C@H](C)O1 [Doxorubicin hydrochloride]	0.0132 (active)
CC(=O)NC[C@H]1CN(c2ccc(N3CCOCC3)c(F)c2)C(=O)O1 [Linezolid]	0.223
NC1CCN(c2nc3c(cc2F)c(=O)c(C(=O)O)cn3-c2ccc(F)cc2F)C1 (stereo not given) [Tosufloxacin hydrochloride]	0.00501 (active)
CCn1cc(C(=O)O)c(=O)c2cc(F)c(N3CCNCC3)cc21 [Norfloxacin]	0.0069 (active)
CCC1=C(C)CN(C(=O)NCCc2ccc(S(=O)(=O)NC(=O)N[C@H]3CC[C@H](C)CC3)cc2)C1=O [Glimepiride]	0.993
COc1ccc(C(=O)c2ccccc2O)c(O)c1 [Dioxybenzone]	0.951
C[C@H](O)C(=O)Nc1c(I)c(C(=O)NC(CO)CO)c(I)c(C(=O)NC(CO)CO)c1I [Iopamidol]	1.01
CCCOc1ccccc1-c1nc2[nH]nnc2c(=O)[nH]1 [Zaprinast]	1
CCCCc1oc2ccccc2c1C(=O)c1cc(I)c(OCCN(CC)CC)c(I)c1 [Amiodarone hydrochloride]	1.02
CC(C(=O)O)c1ccc(-c2ccccc2)c(F)c1 (stereo not given) [Flurbiprofen]	0.977
C[C@]12C=CC(=O)C=C1CC[C@@H]1[C@@H]2[C@@H](O)C[C@@]2(C)[C@H]1CC[C@]2(O)C(=O)CO [Prednisolone]	0.998
CNCCc1ccccn1 [Betahistine mesylate]	1.01
C[C@]12C=CC(=O)C=C1CC[C@@H]1[C@@H]2C(=O)C[C@@]2(C)[C@H]1CC[C@]2(O)C(=O)CO [Prednisone]	0.999
C[N+](C)(C)CCCCCC[N+](C)(C)C [Hexamethonium dibromide dihydrate]	1.02
CCCCNC(=O)NS(=O)(=O)c1ccc(C)cc1 [Tolbutamide]	1
COc1cc2nc(N3CCN(C(=O)C4CCCO4)CC3)nc(N)c2cc1OC (stereo not given) [Terazosin hydrochloride]	1.01
CC(=O)N1CCN(c2ccc(OCC3COC(Cn4ccnc4)(c4ccc(Cl)cc4Cl)O3)cc2)CC1 (stereo not given) [Ketoconazole]	0.884
